# From PubChem BioAssay
# Only some compounds are listed: those with a hit (about 2% of all), similar ones and a draw of the others.
# DAGLB inh – blocks human DAGLB lipase activity. 340,000 compounds, 0.059% hits. AID 504411. inhibition, % at 5.17 µM. HEK293T DAGLB membrane lysate, EnzChek fluorogenic substrate. Q8NCG7; in the data active = inhibition above about 34%;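 note: 0% = enzyme with vehicle and 100% = wells lacking enzyme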
# NadD block – blocks S. aureus nicotinate mononucleotide adenylyltransferase; purified NadD enzyme, colorimetric absorbance read-out; inhibition, % at 20 µM; 360,000 compounds, 0.78% hits; in the data active = inhibition above about 26%
# ARNT-TACC3 inh – disruptors of human ARNT/TACC3 interaction; Q9Y6A5; inhibition, % at 9.99 µM; 390,000 compounds, 0.66% hits; AlphaScreen His-ARNT PAS-B/GST-TACC3 binding, luminescence; TACC3 fragment carries E629A point mutation; AID 623870;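 active = mean inhibition of replicates at least 50% and at least half of replicates each reaching 50%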;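 note: 0% = complete ARNT plus TACC3 wells and 100% = ARNT alone without TACC3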
# sPLA2-III inh – Inhibits HGIII-sPLA2 liposome hydrolysis, primary screen; 370,000 compounds, 0.56% hits; Q9NZ20; QFRET BODIPY PC-A2 liposome hydrolysis, fluorescence; inhibition, % at 12.2 µM;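 active = inhibition above mean plus 3 SD of compounds lying within the high and low control bounds, cut at about 19% in these data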;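 note: 0% = median of test compound wells and 100% = no enzyme DMSO wells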
# Target sequence (Q9NZ20 whole entry, looked up): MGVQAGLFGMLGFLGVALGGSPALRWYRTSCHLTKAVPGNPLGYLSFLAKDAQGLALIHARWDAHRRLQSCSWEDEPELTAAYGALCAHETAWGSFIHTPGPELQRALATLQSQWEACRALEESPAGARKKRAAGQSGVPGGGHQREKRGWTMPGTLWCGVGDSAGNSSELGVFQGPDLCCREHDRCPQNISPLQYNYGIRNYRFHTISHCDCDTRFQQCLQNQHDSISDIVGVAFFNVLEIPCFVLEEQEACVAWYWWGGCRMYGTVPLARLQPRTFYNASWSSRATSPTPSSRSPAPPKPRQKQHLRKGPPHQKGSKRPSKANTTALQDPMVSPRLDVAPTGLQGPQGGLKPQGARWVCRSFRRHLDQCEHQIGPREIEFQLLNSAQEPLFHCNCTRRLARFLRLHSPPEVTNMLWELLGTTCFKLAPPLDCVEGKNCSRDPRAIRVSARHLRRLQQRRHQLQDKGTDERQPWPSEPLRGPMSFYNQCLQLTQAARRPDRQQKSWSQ
# Neddyl block – inhibitors of human cullin neddylation; inhibition, % at 25 µM; P61081+Q13564; TR-FRET cullin neddylation, biochemical; 360,000 compounds, 0.58% hits; in the data active = inhibition above about 36%
# NadD conf – NadD (S. aureus) inhibition, single concentration confirmation. shares compounds with NadD block. purified S. aureus NadD, colorimetric enzyme assay. inhibition, % at 20 µM. 2,000 compounds, 13% hits; in the data active = inhibition mostly above about 42%, no sharp cut-off; inactive = mostly below about 42%
# Starred values were filed as active, the others as inactive; i = inactive; nt = no result given; ! = not active in a repeat.
SMILES,DAGLB inh,NadD block,ARNT-TACC3 inh,sPLA2-III inh,Neddyl block,NadD conf
N#Cc1c(N(CCO)CCO)nc(N)c2c(N)nc3c(c12)CC(=O)N3CC1CCCO1 (configuration not stated),4,-18,3,0,nt,nt
O=C(C[C@H]1CC[C@@H]2[C@H](COC[C@H](O)CN2Cc2ccc3c(c2)OCO3)O1)Nc1ccc(-c2ccccc2)cc1,nt,nt,3,nt,nt,nt
CN(C)CCCCCCNC(=O)[C@@H]1C[C@@H]2C(=O)NCC(=O)N2[C@@H]1c1cccc(OCCO)c1,nt,nt,-14,nt,nt,nt
O=C(/C=C/Nc1ccc(S(=O)(=O)Nc2ncccn2)cc1)c1ccc(Cl)c(Cl)c1,0,40*,-4,-4,-28,3
CCOC(=O)c1c(-c2ccccc2)csc1NC(=O)/C(C#N)=C/c1ccc(O)c(OC)c1,-32,44*,-1,11,-8,16
Cc1ccc2[nH]c(C)c(CCNC(=O)c3cc4cc([N+](=O)[O-])ccc4oc3=O)c2c1,9,33*,1,-8,-17,5
CNc1ccc(Br)cc(C(=O)/C=C/c2ccc3c(c2)OCO3)c1=O,9,40*,nt,-7,7,20
Nc1[nH]c(C(=O)c2ccccc2)c(-c2ccccc2Br)c1C(=O)NCCc1c[nH]c2ccccc12,nt,43*,nt,-52,6,28
Nc1nonc1-c1nc2ccccc2n1CC(=O)N/N=C\c1ccc(-c2ccc(Cl)cc2)o1,-4,42*,-2,2,35,9
C[C@H](CO)N1C[C@H](C)[C@@H](CN(C)S(=O)(=O)c2ccccc2)Oc2ccc(NC(=O)Nc3ccc(C(F)(F)F)cc3)cc2C1=O,3,35*,4,-48,-10,6
COc1ccccc1C=NN=C(NN=Cc1ccccc1OC)NN=Cc1ccccc1OC,0,35*,2,-3,20,24
NC(=O)[C@@H]1CC2(CC(c3cccc(NC(=O)COc4ccc(Cl)cc4)c3)=NO2)CN1C(=O)COc1ccc(Cl)cc1 (some centres not stated),3,48*,-1,-37,-16,24
O=C(Nc1ccc(Cl)cc1)[C@@H]1[C@@H]2C(=O)N(c3ccc(Cl)cc3)C(=O)[C@@H]2[C@H]2C=CC=NN21,11,37*,-4,-6,0,11
CC(C)CC#Cc1cnc2c(c1)C(=O)N([C@H](C)CO)C[C@H](C)[C@H](CN(C)S(C)(=O)=O)O2,nt,nt,-24,nt,nt,nt
CN1C(=O)c2cc(NC(=O)c3ccc(F)c(F)c3)ccc2OC[C@H]2O[C@@H](CC(=O)O)CC[C@H]21,nt,nt,-3,nt,nt,nt
Cc1ccc2nc3c(cc(S(=O)(=O)c4ccccc4)c(=N)n3Cc3ccco3)c(=O)n2c1,5,31*,0,9,nt,22
NS(=O)(=O)c1ccc(CCNC(=O)CCCCCn2c(=S)[nH]c3ccc(Br)cc3c2=O)cc1,3,31*,nt,-1,i,37
Cc1[nH][nH]c(=O)c1C(c1c(C)[nH][nH]c1=O)c1cn(C)c2ccccc12,3,0,36,7,1,nt
C[C@@H]1CCCCO[C@@H](CN(C)C(=O)CCCN(C)C)[C@H](C)CN([C@@H](C)CO)C(=O)c2cc(NC(=O)Nc3ccc(F)cc3)ccc2O1,nt,nt,4,nt,nt,nt
C[C@@H]1CCCCO[C@@H](CN(C)C(=O)Nc2ccccc2)[C@H](C)CN([C@H](C)CO)C(=O)c2cc(NC(=O)CCCN(C)C)ccc2O1,nt,nt,-2,nt,nt,nt
COc1cccc(C2C(C#N)=C(N)OC3=C2C(=O)CC(c2ccco2)C3)c1OCc1ccc(F)cc1 (configuration not stated),3,31*,-4,-15,2,16
COc1ccccc1NS(=O)(=O)c1ccc(N/N=C/c2c(C)nn(-c3ccccc3)c2N2CCCC2)c([N+](=O)[O-])c1,15,38*,-3,2,-10,14
CC1(OC(=O)CCc2ccccc2)C(=O)C=C2C=C(c3ccc(C#N)cc3)N(Cc3ccccc3)C=C2C1=O (configuration not stated),8,20,-27,-6,14,nt
C[C@H](CO)N1C[C@H](C)[C@H](CN(C)C(=O)CC2CC2)Oc2cc(-c3ccncc3)ccc2S1(=O)=O,nt,nt,-5,nt,nt,nt
CC(C)(C)S(=O)N1Cc2cc(C(=O)NCc3ccc4c(c3)OCO4)nc(-c3cccc(-c4cc5ccccc5o4)c3)c2[C@@H]1CCO (some centres not stated),nt,33*,nt,-4,11,6
SMILES,DAGLB inh,NadD block,ARNT-TACC3 inh,sPLA2-III inh,Neddyl block,NadD conf
C[C@H](CO)N1C[C@H](C)[C@@H](CN(C)S(=O)(=O)c2cn(C)cn2)Oc2ccc(NC(=O)CCCN(C)C)cc2C1=O,nt,nt,-5,nt,nt,nt
Nc1nc(=S)[nH]c2c1C1(CCCCC1)Cc1ccccc1-2,0,35*,-2,1,-156,17
COc1ccc([C@@H]2CC(=O)[C@@H]3CN(S(=O)(=O)c4ccc(Cl)cc4)[C@H](c4ccc(C)cc4)C[C@@H]3N2S(=O)(=O)c2ccccc2)cc1,nt,30*,nt,-2,-8,8
O=C(Nc1nnc(C2CC2)s1)c1ccc(Cl)c(S(=O)(=O)N2CCc3ccccc3C2)c1,5,33*,1,-1,-52,-1
Nc1ncnc2oc(-c3ccco3)c(-c3ccco3)c12,-2,54*,26,2,43*,27
COc1cc(N)c(Br)cc1C(=O)O,-2,-2,0,6,-6,nt
CCOC(=O)c1cnc(-n2nc(C)cc2C)nc1NNc1nc(-c2ccccc2)cc(-c2ccccc2)n1,-4,35*,2,nt,5,4
CCCC(=O)Nc1ccc2c(c1)C(=O)N(C)C[C@H](OC)[C@@H](C)CN(Cc1cncnc1)[C@@H](C)CO2,nt,nt,2,nt,nt,nt
CCCNC(=O)c1ccc(N2CCC3(CC2)CC(c2cccc(Br)c2)=NO3)c(NC(=O)c2ccc(Cl)c([N+](=O)[O-])c2)c1,2,30*,-1,0,-27,-7
O=C(CCN1C(=O)/C(=C/c2ccc(F)cc2)SC1=S)NC1C=CS(=O)(=O)C1 (configuration not stated),-1,-5,-16,3,-38,nt
O=C(NNC1=C(C(=O)C(F)(F)F)CCC1)c1ccccc1Cl,0,4,1,-2,-6,nt
CC(=O)NC(c1ccc(C)cc1)c1cc(Cl)c2cccnc2c1O (configuration not stated),15,3,5,1,-8,nt
COc1ccc(/C=N/NC(=O)c2ccc(CN3c4cccc5cccc(c45)S3(=O)=O)cc2)cc1,-3,31*,-1,0,nt,33
Cc1cc(=O)oc2c(C)c(OC(C)C(=O)N3CC[C@@]4(O)CCCC[C@H]4C3)ccc12 (some centres not stated),-3,-2,-19,4,29,nt
O=C(Nc1cccc(NC(=O)C2CCCO2)c1)C1CCCO1 (configuration not stated),1,-7,nt,1,-2,nt
Cc1noc(C)c1S(=O)(=O)Nc1ccc2c(c1)C(=O)N([C@@H](C)CO)C[C@@H](C)[C@H](CN(C)S(=O)(=O)c1cn(C)cn1)OCCCC[C@H](C)O2,nt,nt,-11,nt,nt,nt
N=C1S/C(=C\c2ccccc2F)C(=O)N1c1ccc(F)cc1,0,18,9,-1,-6,nt
CN(C)C(=O)C[C@@H]1C[C@H]2c3cc(NC(=O)C4CCOCC4)ccc3O[C@H]2[C@H](CO)O1,nt,nt,-7,nt,nt,nt
